Measured values: PubChem BioAssay AID652040 (Broad Institute, 2013)
Entries with a potency or affinity are not part of this list. Active and inactive are the calls of the source.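 The calls were made as follows: active = falling luciferase signal whose fitted half-maximal concentration is at most twice the top tested dose; inconclusive = flat inhibition between 30 and 70% or a poor curve fit; inactive = the rest.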

Assay: off-target signal loss in HeLa-CEM21 co-culture – HeLa F-luc CTL cells, cherry-picked, counter-screen for HIV-1 Env fusion inhibitor project, dose response (AID 652040);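 also: more negative values mean stronger loss of luciferase signal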

Row | Compound | outcome
1 | CN1CC(c2ccccc2)C2(SC(=S)N(Cc3ccco3)C2=O)C12C(=O)Nc1ccccc12 (centres undefined) | inactive
2 | Cc1ccc2[nH]c3c(N4CCN(Cc5ccccc5)CC4)ncnc3c2c1 | inactive
3 | N#Cc1ccc(CSc2nnc(COc3ccccc3)n2-c2ccccc2)cc1 | inactive
4 | Nc1nonc1C(=O)NCCNCc1c(OCc2ccccc2F)ccc2ccccc12 | inactive
5 | COc1ccc(NS(=O)(=O)c2cccc(C(=O)NNC(=O)CNC(=O)c3ccc(C)cc3)c2)cc1 | inactive
6 | COC(=O)[C@@]1(Cc2ccc(F)cc2)[C@H]2c3cc(C(=O)N(C)C)n(CCO)c3C[C@H]2CN1C(=O)c1ccccc1 | inactive
7 | COc1ccc(C(=O)Nc2nc(-c3ccc(S(=O)(=O)N4CCOCC4)cc3)cs2)cc1 | inactive
8 | C[C@H]1NC(=O)[C@@]2(C)[C@H](c3ccccc3)[C@H]3COc4ccccc4[C@@H]3N2C1=O | inactive
9 | O=C(NCc1ccccc1)[C@@H]1CCCN1C(=O)[C@@H]1CCCN1C(=O)c1cccc2ccccc12 | inactive
10 | COc1cc(-c2cc(OC)c(O)c(OC)c2)cc(OC)c1O | inactive
11 | COc1ccccc1-c1c(-c2ccc(O)cc2O)n[nH]c1C(F)(F)F | inactive
12 | COc1ccc(OCC(=O)Nc2ccccc2N2CCCCC2)cc1 | inactive
13 | C=C(C)CN(CC)c1nc(N)c2c(N)nc3c(c2c1C#N)CC(=O)N3C12CC3CC(CC(C3)C1)C2 | inactive
14 | Cc1[nH]c2ccccc2c1/C=N\NC(=O)c1ccccc1Cl | inactive
15 | Fc1ccc(-n2nnnc2-c2cnc(-c3cccs3)nc2C(F)(F)F)cc1 | inactive
16 | Cn1c(CN2CCCCC2)nc2cc(NC(=O)c3ccc(Cl)cc3)ccc21 | inactive
17 | COc1ccccc1Oc1ccc(S(=O)(=O)NCc2ccccn2)cc1 | inactive
18 | CCCCCn1c(C(C)NC(=O)CCC)nc2ccccc21 (centres undefined) | inactive
19 | CCCCCCCCN1C(=O)[C@H](CC(=O)NCc2cccs2)C[C@@]2(C(=O)OCC)CCCC=C12 | inactive
20 | COc1ccc(CCN(Cc2cccs2)S(=O)(=O)c2ccc(-n3cnnn3)cc2)cc1OC | inactive

Row | Compound | outcome
21 | CC(c1nc2ccccc2c(=O)[nH]1)N(C)CCOc1ccc(Cl)cc1 (centres undefined) | inactive
22 | COc1ccc2[nH]c3c(N4CCC(O)(c5cccc(C(F)(F)F)c5)CC4)ncnc3c2c1 | inactive
23 | CCc1nc2ccccc2c(C(=O)OCC(=O)Nc2cccc(S(=O)(=O)N3CCOCC3)c2)c1C | inactive
24 | c1coc(CNc2c3c(nc4ccccc24)CCC3)c1 | inactive
25 | Cc1cc(C(=O)NC2CCCc3c2cnn3-c2ccc(C(C)(C)C)cc2)nn1C (centres undefined) | inactive
26 | O=C(Nc1ccc(S(=O)(=O)N2CCN(Cc3ccccc3)CC2)cc1)c1cnccn1 | inactive
27 | COc1ccc(OC)c(NC(=O)COc2ccc3c(c2)CCC3)c1 | inactive
28 | CCCn1c(Nc2nc3ccccc3n2C)nc2ccccc21 | inactive
29 | Cn1c(C(=O)N2CCN(c3nc4ccccc4s3)CC2)cc2sccc21 | inactive
30 | CC(=O)Nc1ccc(C(=O)OCC(=O)NC(=O)NCc2ccccc2)cc1 | inactive
31 | CC1CCN(S(=O)(=O)c2cc(C(=O)N3CCN(c4ccccc4)CC3)ccc2Br)CC1 | inactive
32 | COc1ccc(-c2nn(C)c(=O)c3ccccc23)cc1NC(=O)Cn1nc(C)c2ccccc2c1=O | inactive
33 | CCNC1CCC(Nc2ccnc3cc(Cl)ccc23)CC1 (centres undefined) | inactive
34 | C[C@@H]1CN([C@H](C)CO)S(=O)(=O)c2ccc(C#Cc3cccc(F)c3)cc2O[C@@H]1CN(C)C(=O)CN1CCOCC1 | inactive
35 | Cc1cc(Cl)c(S(=O)(=O)N2CCCC2)cc1OCC(=O)NC1CCCCC1 | inactive
36 | COc1ccc(C(O)c2nc3ccccc3n2C)cc1OC (centres undefined) | inactive
37 | COC(=O)C[C@H]1C=C[C@H](NC(=O)c2ccccn2)[C@@H](CO)O1 | inactive
38 | Cc1ccc(-n2nnnc2SCn2nnc3ccccc3c2=O)c(C)c1 | inactive
39 | COc1ccc(CCNC(=O)COC(=O)c2cccn2C)cc1 | inactive
